KinaseGlo FLuc – Counterscreen for Luciferase (Kinase-Glo TM) Inhibition. Kinase-Glo luciferase, ATP luminescence, 8 min. Luciferin 4-monooxygenase (Photuris pensylvanica), Q27757. AID 1379, 2008. 0.28% of 200,000 active. Potency, µM (top dose mostly 38.3 µM), inactives show at the highest dose activity change, negative = inhibition, hits mostly inhibitors; note: nearly all actives have a fitted effect of over 60% in size
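Inhibition of Kinase-Glo luciferase light generation was assessed at 10 uM ATP in pH 7.2 imidazole buffer, with luminescence measured after eight minutes at ambient temperature.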
VP16 counter – VP16 counterscreen qHTS for inhibitors of ROR gamma transcriptional activity | Potency, µM (titrated, usually from 53.6 µM), for inactives: at the top dose activity, negative = inhibition, most hits filed as inhibitors | 3.5% of 310,000 active | Drosophila S2 Gal4-VP16 UAS-luciferase, luminescence, 20 h;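 note: Gal4-VP16 expression switched on by copper sulfate through the metallothionein promoter; nearly all actives have a fitted effect of over 50% in size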
RORgamma inh – qHTS for inhibitors of ROR gamma transcriptional activity; Drosophila S2 Gal4-RORgamma UAS-luciferase reporter, 20 h; Potency, µM (series often up to 53.6 µM), without a hit: top-dose activity change, negative = inhibition, usual class: inhibitors; 5.4% of 310,000 active; note: nearly all actives have a fitted effect of over 60% in size
Target sequence (P51450 whole entry, looked up, the tested form may be a part): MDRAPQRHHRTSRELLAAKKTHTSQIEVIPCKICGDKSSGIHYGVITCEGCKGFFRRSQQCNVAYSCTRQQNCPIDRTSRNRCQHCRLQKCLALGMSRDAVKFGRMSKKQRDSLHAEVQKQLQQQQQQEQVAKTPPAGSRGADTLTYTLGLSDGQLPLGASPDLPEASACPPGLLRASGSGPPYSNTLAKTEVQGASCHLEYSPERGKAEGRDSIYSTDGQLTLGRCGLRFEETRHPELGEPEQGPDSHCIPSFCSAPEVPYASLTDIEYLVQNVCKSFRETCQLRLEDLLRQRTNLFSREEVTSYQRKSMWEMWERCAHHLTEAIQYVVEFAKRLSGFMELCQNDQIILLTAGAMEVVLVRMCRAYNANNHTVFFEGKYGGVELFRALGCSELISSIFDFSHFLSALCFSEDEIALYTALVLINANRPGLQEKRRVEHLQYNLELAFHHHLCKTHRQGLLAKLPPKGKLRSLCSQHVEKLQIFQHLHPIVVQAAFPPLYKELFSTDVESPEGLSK
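Schneider cells (Drosophila), stable Gal4 DBD–ROR gamma + UAS-luc; 1 hr cmpd preincubation; Cu2+ induction 700 uM final; 20 hr ambient; luminescence.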
* marks the source's active call; other numbers are inactive results; ? = inconclusive; . = no result shown; [ ] = dose if it differs, or a comment. Rows were chosen to be rich in hits. Some 6.4% of all compounds tested hit in one or more screens of this group. Calls come from the whole dose curve; as a rule, active = well fitted curve in the direction sought with a large enough effect; inconclusive = small, poorly fitted or top-dose-only effect, or another doubt; inactive = no such curve, though single readings can be large; an effect the other way counts as inactive or inconclusive. % is set by controls: 0 for no effect and ±100 for the full control effect; potency is the fitted concentration of half-maximal effect.

SMILES	KinaseGlo FLuc	VP16 counter	RORgamma inh
COc1cccc(Nc2nc3ccc(OC)cc3s2)c1	-3.3%	?	11.2µM*
O=C(Nc1ccccc1Cc1ccccc1)c1ccccc1NS(=O)(=O)c1ccc(Cl)s1	-2.4%	12.6µM*	?
C=CCNC(=S)NNC(=O)c1cc(C)nc2ccccc12	12.2%	-6.0%	-42.6%
O=[N+]([O-])c1ccccc1S(=O)(=O)Nc1ccc2c(c1)OCCO2	.	0.0%	1.9%
COc1ccc(C2(C(=O)NCCN3CCOCC3)CCOCC2)cc1	2.5%	-1.2%	-22.9%
S=C(Nc1ccccc1)N1CCOCCOCCN(C(=S)Nc2ccccc2)CCOCCOCC1	.	-23.8%	17.8µM*
COc1ccc(-c2cc(-c3ccccc3O)[nH]n2)cc1	.	15.8µM*	6.31µM*
CCCCC(=O)Nc1nnc(C2=COCCO2)o1	4.3%	0.4%	12.6µM*
CN(NC(=O)c1ccccc1)c1ncc(C(F)(F)F)cc1Cl	.	-23.0%	0.7%
CS(=O)(=O)c1nc2ccccc2n1Cc1ccccc1	-4.2%	-0.3%	-0.2%
Cc1ccc(/C=C2/Sc3ccccc3N(CC(=O)NCC3CCCO3)C2=O)cc1 (stereo not given)	.	-0.7%	6.0%
CC(=O)NC(c1ccc(C)cc1)c1cc(Cl)c2cccnc2c1O (stereo not given)	.	0.631µM*	1.12µM*
CCOC(=O)C1CCCN(CC(O)COCc2ccccc2OC)C1 (stereo not given)	.	-0.7%	-15.6%
Cc1cc(SCC(=O)NCCC2=CCCCC2)nc2ccccc12	-2.8%	6.31µM*	?
COC(=O)c1ccccc1OCCCOc1ccc(C=O)cc1OC	-2.6%	10µM*	8.91µM*
CCOC(=O)N1CCc2c(sc3nc4n(c(=O)c23)N=C(c2ccc(OC)cc2)CS4)C1	.	-3.0%	-5.4%
CC(C)C[C@H](N)c1cn([C@@H](CCCCN)C(=O)N2CCNCC2)nn1	.	-4.7%	-17.7%
Cc1nn(-c2ccccc2)c(Cl)c1/C=N/NC(=O)c1cccnc1	-1.3%	20.5%	32.1%
Cc1ccc(NC(=O)NC(=S)NC(=O)c2ccccc2)cc1	0.0%	?	2.51µM*
COc1ccc(-c2ccc(-c3noc(-c4ccc(OC)c(OC)c4)n3)c(OC)n2)cc1	-2.5%	-0.6%	-11.6%
COc1c(CO)cc(CO)cc(CO)c1=O	-0.6%	6.7%	7.1%
COc1ccc(-n2cnc(N)c2C(=O)c2cccc([N+](=O)[O-])c2)cc1	-1.7%	-19.1%	11.2µM*
COC(=O)c1sc(N)c(C(=O)OC)c1COC(=O)c1c(C)noc1C	7.8%	-9.2%	-8.8%
CCO[C@@H]1OC(C(=O)NCc2ccccc2)=C[C@H](c2cn(C(C)=O)c3ccccc23)[C@H]1CCCO	.	-1.1%	1.6%
COc1ccccc1CCN1CCCC(CN(C)CC(C)(C)CO)C1 (stereo not given)	.	-4.9%	18.1%[1.91 µM]
SMILES	KinaseGlo FLuc	VP16 counter	RORgamma inh
O=C(Nc1ccc(-n2ccc(C(F)(F)F)n2)cc1)Nc1cccc(Cl)c1	.	17.8µM*	?
Cc1c(Cl)cccc1NC(=O)CCNC(=O)N1CC(=O)Nc2ccccc21	.	-4.6%	8.8%
CCNc1ncc2nc(-c3ccccc3)c(=O)n(Cc3ccc(F)cc3)c2n1	-1.9%	-16.1%	6.6%
O=C1C2=C(Nc3cc([N+](=O)[O-])ccc3N2)O[C@@H]1c1ccc([C@H]2OC3=C(Nc4ccc([N+](=O)[O-])cc4N3)C2=O)cc1	-4.9%[7.66 µM]	.	.
N#C/C(=C/c1ccccc1[N+](=O)[O-])c1nnc2n1CCCCC2	1.7%	-4.5%	-6.5%
Cc1ccc(S(=O)(=O)NNC(=S)Nc2ccc(Cl)cc2)cc1	.	-5.9%	-29.1%
Cc1cc(C)nc(/N=C(\N)Nc2ccc(S(=O)(=O)Nc3nccc(C)n3)cc2)n1	-1.7%	1.5%	-19.3%
CC(C)Cn1c(Cc2ccccc2)n[nH]c1=S	-0.3%	0.0%	4.47µM*
O=C(Nc1ccc(Cl)cc1)Nc1ccc(Br)cn1	.	-11.7%	12.1%
CC(C)(C)c1ccc(C(=O)NCC(=O)N2CCCC2)cc1	.	?	20.7%
CCOc1ccc(S(=O)(=O)NCc2cccnc2)c2ccccc12	.	2.7%	14.9%
NC(=O)CSc1nnc2ccc(-c3ccc(F)cc3)nn12	0.9%	-3.2%	1.9%
Ic1ccc2c(c1)N(c1ccccc1)c1cc(Nc3ccc4nc5ccc(I)cc5[n+](-c5ccccc5)c4c3)ccc1N2	-10.8%[7.66 µM]	.	.
Cc1cc(C)n2nnnc2n1	.	-3.0%	-0.5%
CC(C)(C)NC(=O)NC(=O)COC(=O)CCC1CCCC1	.	-17.8%	-14.7%
Oc1ccccc1/C=N/NC(=S)NCCc1ccccc1	.	22.4µM*	7.08µM*
S=C(NCc1ccccc1)Nc1ccc(Cl)cc1	1.1%	?	4.47µM*
N/C(Cn1nnc(-c2ccccc2)n1)=N\O	-0.6%	-1.4%	-28.1%
COc1cc(NC(=S)NCCCN2CCOCC2)c(OC)cc1Cl	3.8%	4.7%	-22.7%
O=S1(=O)N=C(N/N=C/c2cccs2)c2ccccc21	.	0.501µM*	0.891µM*
Cc1cc(NCCCn2ccnc2)n2ncc(-c3ccccc3)c2n1	-13.9%	7.94µM*	4.47µM*
CC(C)Oc1ccc(CCC(=O)N/N=C/c2ccncc2)cc1	.	-5.5%	20µM*
COCCNC(=S)N=Nc1c(O)[nH]c2c(C)cc(C)cc12	-6.1%	7.94µM*	2.24µM*
O=C(COc1ccccc1Cl)NC(=S)Nc1ccc(CN2CCOCC2)cc1	7.9%	-4.3%	-9.1%
O=S(=O)(Cc1ccc(Cl)cc1)N1CCN(c2ncccn2)CC1	.	-1.9%	?
SMILES	KinaseGlo FLuc	VP16 counter	RORgamma inh
Cc1cc(Nc2ccc(Cl)cc2)nc(NCc2ccccc2)n1	-2.3%	?	?
O=C(NC1CCCC1)C(c1cccnc1)N(Cc1ccccc1)C(=O)c1csnn1 (stereo not given)	.	-6.1%	-4.8%
COc1ccc(C2C(C#N)=C(SC)NC3=C2C(=O)CC(C)(C)C3)cc1 (stereo not given)	7.8%	-10.8%	?
C/C(=N\NC(=O)c1cc(C(C)C)[nH]n1)c1ccncc1	.	-10.8%	8.3%
CCN1CCN(C(=O)c2ccc(N3CC4CC(C3)c3cccc(=O)n3C4)c(NC(=O)c3cc(OC)cc(OC)c3)c2)CC1 (stereo not given)	.	-2.6%	6.8%
Oc1ccc(Nc2nc3ccccc3nc2Nc2ccc(O)cc2)cc1	2.7%	?	15.8µM*
C=CCn1c(CCSCc2ccc(OC)c(C)c2)n[nH]c1=S	0.5%	-15.5%	2.51µM*
COc1ccccc1N(C)S(=O)(=O)c1ccc(C(=O)OCC(=O)NCCC2=CCCCC2)cc1	3.3%	10.0%	-2.1%
NC(=S)N=Nc1c(O)[nH]c2ccccc12	-3.2%	-2.7%	20µM*
[O-]/C(=C(\C(=S)Nc1cccc2ccccc12)[n+]1ccccc1)c1ccc(OC(F)F)cc1	-0.5%	-4.7%	-41.3%
C/C(=N\Nc1nc(C)cc(C)n1)c1ccc(N2CCOCC2)cc1	0.0%	-4.6%	11.2µM*
CCn1c(N)nc2c1c(=O)n(C)c(=O)n2C	-2.4%	15.1%	-19.0%
O=C(CCc1ccccc1)NC(=S)Nc1ccc2c(c1)C(=O)OC2	-0.4%	-18.4%	-6.6%
O=C(NNC(=S)Nc1ccccc1)C1CCCCC1	5.1%	-4.2%	-34.2%
Cc1cccc(/C=N/Nc2nncc3ccccc23)c1	?	20µM*	2.51µM*
CCOC(=O)c1ccc(NC(=O)CSc2nnc(NC(=O)c3ccc(S(=O)(=O)N4CCOCC4)cc3)s2)cc1	2.2%	0.3%	-1.4%
O=C(c1ccc(Cl)cc1)C(CN1CCCC1)c1ccccc1 (stereo not given)	.	5.62µM*	11.2µM*
S=c1[nH]nc(Cc2cccs2)n1-c1ccccc1Cl	2.0%	?	6.31µM*
